Test results: PubChem BioAssay (NCI)
This is part of a sample that, as a whole, favours compounds with a hit. Of some 79,000 tested, about 15% had one in any assay. Active and inactive are the calls of the source. Cut-off read from the data, not from the text of the source: active = growth inhibition above about 70%; inactive = the rest.

Tests used:
[1] = NCI Yeast Anticancer Drug Screen. Data for the mlh1 strain (AID 171);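 note: 0% = growth of vehicle-treated control cultures of the same strain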; settings: S. cerevisiae mlh1 strain growth inhibition, stronger effect = higher value
In short: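 Read-out: growth inhibition versus vehicle controls. Strain: engineered yeast with a defined DNA repair or cell cycle defect, compound-treated.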

[2] = NCI Yeast Anticancer Drug Screen. Data for the sgs1 strain (AID 173);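 note: 0% = growth of vehicle-only control cultures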; settings: S. cerevisiae sgs1 mutant, stronger effect = higher value
In short: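 Read-out: yeast growth inhibition relative to vehicle controls, following compound exposure of a strain with a defined DNA repair/cell cycle alteration.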

[3] = NCI Yeast Anticancer Drug Screen. Data for the mlh1 rad18 strain (AID 175); settings: S. cerevisiae mlh1 rad18 strain growth inhibition, stronger effect = higher value
In short: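 Yeast w/ defined DNA-repair lesions; compound exposure; growth vs vehicle controls → % inhibition.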

[4] = NCI Yeast Anticancer Drug Screen. Data for the rad18 strain (AID 177); settings: S. cerevisiae rad18 mutant growth inhibition, stronger effect = higher value
In short: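 Readout: growth inhibition vs vehicle controls. Cells: genetically altered yeast strain, DNA repair defect.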

[5] = NCI Yeast Anticancer Drug Screen. Data for the rad52 strain (AID 147);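 note: 0% = growth of vehicle-treated control cultures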; settings: S. cerevisiae rad52 mutant growth inhibition, stronger effect = higher value
In short: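 Read-out: growth inhibition versus vehicle-treated controls. Cells were a DNA repair-deficient yeast strain treated with compounds.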

[6] = NCI Yeast Anticancer Drug Screen. Data for the wt1 strain (AID 149);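 note: 0% = growth of vehicle-treated wt1 cultures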; settings: S. cerevisiae wt1 strain (SPY 50644) growth inhibition, stronger effect = higher value
In short: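 Compounds are added to wt1 yeast cultures. Growth is then measured. Inhibition is expressed relative to vehicle-treated controls.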

[7] = NCI Yeast Anticancer Drug Screen. Data for the rad50EPP+ strain (AID 151);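 note: 0% = growth of vehicle-treated control cultures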; settings: S. cerevisiae rad50 mutant strain, stronger effect = higher value
In short: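 Growth inhibition read against vehicle controls in rad50EPP+ yeast, a strain altered in DNA damage repair, after compound exposure.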

[8] = NCI Yeast Anticancer Drug Screen. Data for the rad50 strain (AID 155);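 note: 0% = growth of vehicle-only cultures of the same strain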; settings: S. cerevisiae rad50 strain growth inhibition, stronger effect = higher value
In short: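 Inhibition values express reduced yeast growth in compound-treated cultures relative to vehicle-treated controls.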

[9] = NCI Yeast Anticancer Drug Screen. Data for the rad14 strain (AID 159);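 note: 0% = growth of vehicle-treated control cultures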; settings: S. cerevisiae rad14 strain growth inhibition, stronger effect = higher value
In short: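 A mutant yeast strain defective in DNA damage repair is treated with compound; inhibition of its growth is scored against untreated, vehicle-exposed cultures.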

[10] = NCI Yeast Anticancer Drug Screen. Data for the sgs1 mgt1 strain (AID 161);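 note: 0% = growth of cultures given vehicle only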; settings: S. cerevisiae sgs1 mgt1 strain, stronger effect = higher value
In short: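 Test agents were incubated with a DNA-repair-mutant yeast strain. Growth was then read and compared against vehicle-treated controls.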

[11] = NCI Yeast Anticancer Drug Screen. Data for the CLN2oe strain (AID 163);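 note: 0% = growth of vehicle-only control cultures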; settings: S. cerevisiae CLN2oe strain, stronger effect = higher value
In short: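 Read-out: yeast growth inhibition, expressed relative to vehicle-only controls. The strain bears an engineered cell-cycle alteration.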

[12] = NCI Yeast Anticancer Drug Screen. Data for the cln2 rad14 strain (AID 165);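 note: 0% = growth equal to vehicle treated cultures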; settings: S. cerevisiae cln2 rad14 strain, stronger effect = higher value
In short: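 cln2 rad14 yeast strain; compound exposure; growth inhibition read vs vehicle controls.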

[13] = NCI Yeast Anticancer Drug Screen. Data for the bub3 strain (AID 167); settings: S. cerevisiae bub3 mutant strain, stronger effect = higher value
In short: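 Steps: expose the mutant yeast strain to compound; grow alongside vehicle-treated cultures; measure growth; express inhibition against the vehicle cultures.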

[14] = NCI Yeast Anticancer Drug Screen. Data for the wt2 strain (AID 169);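 note: 0% = growth of vehicle-treated yeast cultures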; settings: S. cerevisiae wt2 strain growth inhibition, stronger effect = higher value
In short: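 Read-out: growth inhibition versus vehicle-treated control cultures after compound exposure of the yeast strain.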

[15] = NCI Yeast Anticancer Drug Screen. Data for the mec2-1 strain (AID 157); settings: S. cerevisiae mec2-1 strain, stronger effect = higher value
In short: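 Yeast mec2-1 mutant treated with compound. Readout: growth inhibition vs vehicle controls.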

[16] = at 5.0 µM (retest, dose inferred, filed as 0.5)
[17] = at 50.0 µM (retest, dose inferred, filed as 5.0)

Measured: growth inhibition

N#CN1C2CCC1CC(=O)C2
inactive: [1]; at 1.2 µM -19% | [1]; at 3.7 µM -11% | [1]; at 11.0 µM -13% | [1]; at 33.0 µM -16% | [1]; at 100.0 µM -21% | [2]; at 1.2 µM -17% | [2]; at 3.7 µM -20% | [2]; at 11.0 µM -12% | [2]; at 33.0 µM -23% | [2]; at 100.0 µM -24% | [3]; at 50.0 µM 62.1% | [4]; at 1.2 µM -10% | [4]; at 3.7 µM -15% | [4]; at 11.0 µM -22% | [4]; at 33.0 µM -21% | [4]; at 100.0 µM -9%
active: [3]; [16] 75% | [3]; [17] 100%

CSc1nc(=S)[nH]c2c1c(C)nn2-c1ccccc1
active: [8]; [17] 91% | [10]; [17] 98% | [10]; at 50.0 µM 72.1% | [13]; [17] 97% | [3]; [17] 84%
inactive: [5]; at 1.2 µM 11% | [5]; at 3.7 µM 18% | [5]; at 11.0 µM 12% | [5]; at 33.0 µM 11% | [5]; at 100.0 µM 41% | [6]; at 1.2 µM 11% | [6]; at 3.7 µM -2% | [6]; at 11.0 µM -1% | [6]; at 33.0 µM -4% | [6]; at 100.0 µM 1% | [7]; at 1.2 µM -17% | [7]; at 3.7 µM -16% | [7]; at 11.0 µM -24% | [7]; at 33.0 µM -10% | [7]; at 100.0 µM 14% | [8]; at 1.2 µM 12% | [8]; at 3.7 µM -1% | [8]; [16] 39% | [8]; at 11.0 µM 11% | [8]; at 33.0 µM 11% | [8]; at 50.0 µM 50.8% | [8]; at 100.0 µM 11% | [9]; at 1.2 µM 9% | [9]; at 3.7 µM 18% | [9]; at 11.0 µM 28% | [9]; at 33.0 µM 23% | [9]; at 100.0 µM 34% | [10]; [16] 42% | [11]; at 1.2 µM -8% | [11]; at 3.7 µM 0% | [11]; at 11.0 µM -4% | [11]; at 33.0 µM 3% | [11]; at 100.0 µM -14% | [12]; [16] 3% | [12]; [17] 62% | [12]; at 50.0 µM 33.8% | [13]; at 1.2 µM -16% | [13]; at 3.7 µM -6% | [13]; [16] 39% | [13]; at 11.0 µM -15% | [13]; at 33.0 µM -17% | [13]; at 50.0 µM 64% | [13]; at 100.0 µM -14% | [14]; at 1.2 µM -14% | [14]; at 3.7 µM 3% | [14]; at 11.0 µM 5% | [14]; at 33.0 µM 12% | [14]; at 100.0 µM 27% | [1]; at 1.2 µM 11% | [1]; at 3.7 µM 9% | [1]; at 11.0 µM 32% | [1]; at 33.0 µM 21% | [1]; at 100.0 µM 41% | [2]; at 1.2 µM 7% | [2]; at 3.7 µM -1% | [2]; at 11.0 µM 9% | [2]; at 33.0 µM 16% | [2]; at 100.0 µM 39% | [3]; [16] 26% | [3]; at 50.0 µM 52.1% | [4]; at 1.2 µM 10% | [4]; at 3.7 µM -10% | [4]; at 11.0 µM 4% | [4]; at 33.0 µM -5% | [4]; at 100.0 µM 36%

CCOC(=O)C1=C(C(=O)c2ccccc2)C(c2ccccc2[N+](=O)[O-])C(C(=O)c2ccccc2)=C(C(=O)OCC)N1
active: [8]; at 50.0 µM 71.6% | [13]; [17] 86%
inactive: [5]; at 1.2 µM -2% | [5]; at 3.7 µM 0% | [5]; at 11.0 µM -1% | [5]; at 33.0 µM 1% | [5]; at 100.0 µM 11% | [6]; at 1.2 µM -2% | [6]; at 3.7 µM -1% | [6]; at 11.0 µM -1% | [6]; at 33.0 µM -1% | [6]; at 100.0 µM -4% | [7]; at 1.2 µM 1% | [7]; at 3.7 µM 7% | [7]; at 11.0 µM 13% | [7]; at 33.0 µM 18% | [7]; at 100.0 µM 27% | [8]; at 1.2 µM 0% | [8]; at 3.7 µM -1% | [8]; [16] 2% | [8]; at 11.0 µM -2% | [8]; at 33.0 µM 1% | [8]; [17] 60% | [8]; at 100.0 µM 17% | [15]; at 1.2 µM -3% | [15]; at 3.7 µM -3% | [15]; [16] -4% | [15]; at 11.0 µM -3% | [15]; at 33.0 µM -1% | [15]; [17] 20% | [15]; at 50.0 µM 18.6% | [15]; at 100.0 µM 10% | [10]; [16] 9% | [10]; [17] 16% | [10]; at 50.0 µM 41.8% | [11]; at 1.2 µM 0% | [11]; at 3.7 µM 0% | [11]; at 11.0 µM 2% | [11]; at 33.0 µM 3% | [11]; at 100.0 µM 0% | [12]; [16] 7% | [12]; [17] 39% | [12]; at 50.0 µM 16.9% | [13]; at 1.2 µM 6% | [13]; at 3.7 µM 8% | [13]; [16] 3% | [13]; at 11.0 µM 11% | [13]; at 33.0 µM 10% | [13]; at 50.0 µM 19% | [13]; at 100.0 µM 42% | [14]; at 1.2 µM -2% | [14]; at 3.7 µM -1% | [14]; at 11.0 µM -1% | [14]; at 33.0 µM 0% | [14]; at 100.0 µM 10% | [1]; at 1.2 µM -1% | [1]; at 3.7 µM -2% | [1]; at 11.0 µM -2% | [1]; at 33.0 µM 1% | [1]; at 100.0 µM 20% | [2]; at 1.2 µM -2% | [2]; at 3.7 µM 1% | [2]; at 11.0 µM 5% | [2]; at 33.0 µM 7% | [2]; at 100.0 µM 17% | [3]; [16] -21% | [3]; [17] 61% | [3]; at 50.0 µM 65.6% | [4]; at 1.2 µM 0% | [4]; at 3.7 µM 1% | [4]; at 11.0 µM 1% | [4]; at 33.0 µM 7% | [4]; at 100.0 µM 39%
